# Screens: PubChem, National Center for Advancing Translational Sciences (NCATS)
# The entries come from a sample that favours hits as a whole.
# Pf Dd2 inh – Plasmodium falciparum Dd2 growth inhibition. P. falciparum Dd2 growth, SYBR Green, 72 h. Potency, µM (titrated, usually from 28.9 µM), actives largely listed as inhibitors. 120,000 tested, 4.3% active; active means well fitted inhibition curve with a large enough effect; further: nearly all actives have a fitted effect of over 65% in size
#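 Readout: SYBR Green fluorescence, 485 nm excitation, 535 nm emission, after ~16 h lysis at 37C. Before that, Dd2-infected red cells (2.5% hematocrit) grew 72 h with compound, 29 uM top final concentration.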
# A number is an active result; n = inactive; ! = not active in a repeat; [ ] = another dose, or the depositor's remark.
SMILES,Pf Dd2 inh
c1ccc2c(CN3CCn4c(nnc4C4CCCNC4)C3)cccc2c1 (configuration not stated),n
CCN1CCCC2(Cc3ccccc3CN(C(=O)CCCC(=O)O)C2)C1 (configuration not stated),n
COc1ccc(-n2cc(C(=O)Nc3cc(F)ccc3F)c3ccccc3c2=O)cc1,n
O=C(CC1=CCCCC1)N1CCC2(CC1)CN(c1ccncn1)CC2CO (configuration not stated),n
Cn1nc(C2CCNCC2)c2c(C(=O)NC3CC3)cc(C3CC3)nc21,n
Cc1nn2c(c1-c1ccccc1C(C)C)N(C(=O)C1CCOCC1)CCC2,n
Cc1nn2c(c1-c1ccccc1C(C)C)N(Cc1ccc(C(=O)O)s1)CCC2,n
CCOC(=O)N1CCc2c(sc(NCc3ccc(N(CC)CC)cc3)c2C(=O)Nc2cc(OC)ccc2OC)C1,7.94µM
CC(C)c1nnnn1[C@H]1CO[C@H]2[C@@H]1OC[C@H]2OC(=O)Nc1ccc(Oc2ccccc2)cc1,n
Cc1csc(NC(=O)C2c3ccccc3C(=O)N(Cc3ccccc3)C23CCCC3)n1 (configuration not stated),3.55µM
Cc1ccccc1NC(=O)c1ccc2nc(Cc3ccccc3)oc2c1,n
COc1cc2c(cc1Oc1ccccc1)NC(=O)C21CCN(Cc2ccccc2)CC1,n
CCCN(CCC)C(=O)CSc1nc2ccccc2c(=O)n1Cc1ccco1,11.2µM
CCOC(=O)c1ccc2ncc(C(=O)OCC)c(NCCc3ccc(OC)c(OC)c3)c2c1,8.9µM
O=C(Nc1ccc(Oc2ccccc2F)cc1)C1CCCCN1C(=O)c1cccnc1 (configuration not stated),n
O=C(CC(c1cccc2c1OCO2)c1c[nH]c2ccccc12)NCc1ccccc1 (configuration not stated),n
Cc1cc(C)cc(NC(=O)CN2C(=O)CN=C(c3ccccc3)c3cc(Cl)ccc32)c1,n
COc1cccc(CN2Cc3nc(OCc4ccc(F)cc4)ccc3OCC2=O)c1,n
O=C(NCc1ccc(F)cc1)c1cnc2c(c1)N([S+](=O)([O-])c1cccnc1)CCC2,n
Cn1cccc1C(=O)NCC1(C)CCOCC1,n
CC(Cn1cccn1)C(=O)N1CCc2[nH]nc(-c3ccc(Cl)cc3)c2C1 (configuration not stated),n
COc1ccc(N2CCN(C(=O)COc3ccc(-c4nnc5n4CCCC5)cc3)CC2)cc1,0.708µM
COc1ccc(NC(=O)c2cc3c(=O)n(C)c4ccccc4c3s2)cc1Cl,n
CCOc1ccc(C2Cn3nnc(-c4nc(-c5ccccc5Cl)no4)c3CO2)cc1 (configuration not stated),n
O=C(CC1CCCN(c2cnn(CC3CC3)c(=O)c2)C1)NCCN1CCCCC1 (configuration not stated),n
SMILES,Pf Dd2 inh
COc1cc(C2c3c(-c4ccc(C)cc4)n[nH]c3C(=O)N2c2ccc(F)cc2)ccc1O (configuration not stated),n
Cc1ccc(N2C(=O)N(Cc3cc(=O)n4ccccc4n3)c3ccccc3S2(=O)=O)cc1Cl,10µM
CCOC(=O)c1cnc2c(C)c(Cl)ccc2c1NCCc1ccc(OC)c(OC)c1,n
Cc1ccc(Nc2sc(C(=O)c3ccccc3)c(N)c2C(=O)NC(C)C)cc1,n
Cc1nn2c(c1-c1ccccc1OCc1ccccc1)N(Cc1cccc(O)c1)CCC2,2.24µM
O=C([C@@H]1C[C@H](F)CN1C(=O)Cc1ccc(F)cc1)N1CCCCC1,n
Cc1cc2nc(CO[C@H]3CN(C)C[C@H]3F)[nH]c2cc1C,n
O=C(NCC12CCC=C1N(Cc1ccccc1)C(=O)CC2)c1cccnc1 (configuration not stated),n
CC1=C(C(=O)OC(C)C)C(c2cccc(F)c2)N2C(CC(=O)NCc3ccco3)=CSC2=N1 (configuration not stated),n
CCOc1ccc(CN(CCc2ccc3c(c2)OCO3)Cc2cc(OC)ccc2O)cc1,0.71µM
c1c[nH]c(-c2nc3ccncc3[nH]2)c1,22µM!
CCN(Cc1ccccc1)C(=O)CCC[C@H]1NC[C@@H]2CC1CN(Cc1ccccc1)C2,12.6µM
COc1ccc(C(=O)N2CC3(CCN(C)CC3)c3cc(OC)c(OCc4ccccc4)cc32)cn1,n
COc1cccc(C2NC(=O)c3n[nH]c(-c4cccs4)c32)c1 (configuration not stated),n
Cc1cc(CN(C)C(=O)CC(c2ccccc2)c2ccc3c(c2)OCO3)n[nH]1 (configuration not stated),n
COc1cccc(CNC(=O)[C@@H]2C[C@@H](O)CN2C2CCN(C(=O)c3sc(C)nc3C)CC2)c1,n
CCOC(=O)c1cnc2c(C)cccc2c1NCCc1ccc(OC)c(OC)c1,n
Cc1nc(-c2ccc(N(C)C)cc2)cc([C@H]2CN3CC[C@H]2C[C@@H]3COC(=O)NC(C)C)n1,n
CCCNC(=O)C1CCC(Cn2c(=O)c3sccc3n(Cc3ccccc3C)c2=O)CC1 (configuration not stated),n
COc1ccc(OC)c(CN2CCC3(CC2)OC(=O)N(Cc2ccccc2C#N)C3(C)c2ccccc2)c1 (configuration not stated),n
COc1ccc(CN2C[C@@H](F)[C@@H](OCc3nc4ccc(F)cc4[nH]3)C2)cn1,n
O=C1NCCCCCN(C(=O)C2CC=CC2)[C@H]2CCC[C@@H]12,n
CCOC(=O)c1cnc2c(ccc3ccccc32)c1Nc1cccc(OC)c1,n
Cc1cnc(C)c(N2CCC(COc3cnc4c(ccn4CC(N)=O)c3)CC2)n1,n
CCOCCOC1CCN(C(=O)c2ccc(OC)nc2)CC1,n
SMILES,Pf Dd2 inh
Cc1ccc(-c2ccc(C=O)cc2)cc1Cl,n
COc1cc2c(cc1OCc1ccccc1)NC(=O)C21CCN(c2ncccn2)CC1,4.5µM
COc1cc(OC)cc(C(=O)N2[C@@H]3CC[C@H]2CC(NC(=O)c2ccncc2)C3)c1 (some centres not stated),n
COc1cc2c(cc1OCc1ccccc1)NC(=O)C21CCN(C(C)=O)CC1,n
Cc1cn2nc(C(=O)Nc3cccc(F)c3C)cc2c(N(C)Cc2ccccc2)n1,n
COc1ccc(-c2nc(CN3CCC(C(=O)NCCc4ccccc4)CC3)c(C)o2)cc1OC,n
COc1ccc(-c2ccc3nc(-c4cc(C)ccc4F)oc3c2)c(OC)c1OC,n
O=C(CCc1nc2ccccc2[nH]1)N1[C@H]2CC[C@@H]1c1cnc(-c3ccc(F)cc3)nc1C2,11µM
CCN1CCN(Cc2nc3cc(NC(=O)c4cccc([N+](=O)[O-])c4)ccc3n2CC)CC1,7.94µM
Cc1nc(C)c(CN2CCOC[C@H](Oc3cnccn3)C2)s1,n
COc1ccc(CCC(=O)N2CCC[C@H]2c2nc(-c3ccc(OC)c(OC)c3)no2)cc1,n
Cc1cccc(C(=O)NCC2CCCCC(=O)N2)c1 (configuration not stated),n
CCN1CCC2(Cc3ccccc3CN(C(=O)Cc3ccccc3)C2)C1 (configuration not stated),11µM
